# Laboratory results reported in the supplement of paper PMC9262897, “Low-cost anti-mycobacterial drug discovery using engineered E. coli” (Nature Communications, 2022).
# Counter-ions that a name gives are not always drawn. ± gives the standard deviation of the averaged measurements.
# Legend:
# Test in all cases: growth (OD600 after 10 h); higher = more growth (less inhibition)
# [1] = system: E. coli TESEC Alr+ wild-type control; details: compound 0.1 mM; raw OD600 reference: median of DMSO wells 0.241, cell-free background 0.041
# Experimental: (§1)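 TESEC Mtb Alr E. coli, or the Alr+ wild-type control, in 384-well plates with Prestwick library compounds at 0.1 mM and 1% DMSO, across arabinose induction levels of 1E3 to 1E7 nM. Growth is read as OD600 after 10 h at 37 °C in triplicate biological replicates.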
# E. coli TESEC Mtb Alr [2] = details: compound 0.1 mM
# Experimental: as §1
# E. coli TESEC Mtb Asd = details: compound 0.1 mM
# Experimental: (§2)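 TESEC E. coli strains in which the native enzyme is deleted and replaced by arabinose-inducible Mtb Asd, DapB, CysH or TrpD, each grown in its selective medium. Strains were screened against the Prestwick library at 0.1 mM and 1% DMSO in 384-well format at low and high arabinose induction. Growth is read as OD600 after 10 h in triplicate.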
# E. coli TESEC Mtb DapB = details: compound 0.1 mM
# Experimental: as §2
# [3] = system: E. coli TESEC Alr+ wild-type control; details: compound 0.1 mM; raw OD600 reference: median of DMSO wells 0.49, cell-free background 0.052
# Experimental: (§3)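 TESEC Mtb Alr E. coli (ΔaraC ΔtolC ΔentC Δalr ΔdadX, arabinose-inducible Mtb Alr) or the Alr+ wild-type control strain, grown in defined M9-fructose medium without D-alanine in 96-well plates with Prestwick library compounds at 0.1 mM and 1% DMSO. Low Alr induction is 0.1 µM arabinose and high induction is 10 mM arabinose.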
# E. coli TESEC Mtb Alr [4] = details: compound 0.1 mM; remark: listed apart in the source
# Experimental: as §3
# [5] = arabinose 1000 nM, raw OD600 reference: median of DMSO wells 0.294, cell-free background 0.041
# [6] = arabinose 10000 nM, raw OD600 reference: median of DMSO wells 0.264, cell-free background 0.041
# [7] = arabinose 100000 nM, raw OD600 reference: median of DMSO wells 0.201, cell-free background 0.041
# [8] = arabinose 1000000 nM, raw OD600 reference: median of DMSO wells 0.193, cell-free background 0.041
# [9] = arabinose 10000000 nM, raw OD600 reference: median of DMSO wells 0.146, cell-free background 0.041
# [10] = arabinose induction (level): High, raw OD600 reference: median of DMSO wells 0.331, cell-free background 0.041
# [11] = arabinose induction (level): Low, raw OD600 reference: median of DMSO wells 0.417, cell-free background 0.041
# [12] = arabinose induction (level): High, raw OD600 reference: median of DMSO wells […], cell-free background 0.041
# [13] = arabinose induction (level): Low, raw OD600 reference: median of DMSO wells 0.227, cell-free background 0.041
# [14] = arabinose 100 nM, raw OD600 reference: median of DMSO wells 0.413, cell-free background 0.052
# [15] = arabinose 10000000 nM, raw OD600 reference: median of DMSO wells […], cell-free background 0.052
SMILES,growth [1],growth (E. coli TESEC Mtb Alr [2]; [5]),growth (E. coli TESEC Mtb Alr [2]; [6]),growth (E. coli TESEC Mtb Alr [2]; [7]),growth (E. coli TESEC Mtb Alr [2]; [8]),growth (E. coli TESEC Mtb Alr [2]; [9]),growth (E. coli TESEC Mtb Asd; [10]),growth (E. coli TESEC Mtb Asd; [11]),growth (E. coli TESEC Mtb DapB; [12]),growth (E. coli TESEC Mtb DapB; [13]),growth [3],growth (E. coli TESEC Mtb Alr [4]; [14]),growth (E. coli TESEC Mtb Alr [4]; [15])
C/C=C(/C(=C/C)c1ccc(O)cc1)c1ccc(O)cc1 [Dienestrol],0.0526 ± 0.0075,0.0496 ± 0.0047,0.0394 ± 0.0002,0.0419 ± 0.0015,0.0393 ± 0.0001,0.0759 ± 0.031,0.0492 ± 0.0033,0.0498 ± 0.0031,0.122 ± 0.035,0.0554 ± 0.0074,0.139 ± 0.14,0.0576 ± 0.014,0.05137 ± 0.00032
COc1ccc(C[C@@H]2c3cc(OC)c(OC)cc3CC[N@+]2(C)CCC(=O)OCCCCCOC(=O)CC[N@@+]2(C)CCc3cc(OC)c(OC)cc3[C@H]2Cc2ccc(OC)c(OC)c2)cc1OC [Cisatracurium besylate],0.188 ± 0.0083,0.307 ± 0.0083,0.242 ± 0.014,0.166 ± 0.0072,0.119 ± 0.0042,0.156 ± 0.0018,0.307 ± 0.04,0.414 ± 0.032,0.168 ± 0.022,0.209 ± 0.021,0.497 ± 0.054,0.411 ± 0.0072,0.304 ± 0.0097
CC1(C)S[C@@H]2[C@H](NC(=O)[C@H](N)c3ccc(O)cc3)C(=O)N2[C@H]1C(=O)O [Amoxicillin],0.242 ± 0.006,0.297 ± 0.0057,0.251 ± 0.0052,0.211 ± 0.033,0.186 ± 0.0034,0.14 ± 0.0024,0.358 ± 0.097,0.321 ± 0.037,0.217 ± 0.029,0.259 ± 0.046,0.572 ± 0.07,0.422 ± 0.011,0.378 ± 0.0083
Cc1c(N(C)C)c(=O)n(-c2ccccc2)n1C [Amidopyrine],0.242 ± 0.0096,0.28 ± 0.016,0.2721 ± 0.0006,0.225 ± 0.02,0.184 ± 0.0082,0.138 ± 0.0025,0.373 ± 0.017,0.41 ± 0.042,0.21 ± 0.017,0.254 ± 0.056,0.462 ± 0.039,0.412 ± 0.0055,0.365 ± 0.037
COc1cc2nc(N3CCN(C(=O)c4ccco4)CC3)nc(N)c2cc1OC [Prazosin hydrochloride],0.242 ± 0.0066,0.319 ± 0.019,0.239 ± 0.0065,0.185 ± 0.008,0.147 ± 0.015,0.226 ± 0.0067,0.263 ± 0.09,0.348 ± 0.091,0.247 ± 0.023,0.285 ± 0.029,0.498 ± 0.007,0.399 ± 0.013,0.3092 ± 0.0026
CC1(C)O[C@@H]2C[C@H]3[C@@H]4C[C@H](F)C5=CC(=O)C=C[C@]5(C)[C@@]4(F)[C@@H](O)C[C@]3(C)[C@]2(C(=O)CO)O1 [Fluocinolone acetonide],0.174 ± 0.0075,0.262 ± 0.01,0.263 ± 0.0058,0.153 ± 0.0083,0.146 ± 0.0019,0.144 ± 0.0033,0.198 ± 0.02,0.401 ± 0.017,0.188 ± 0.019,0.239 ± 0.039,0.591 ± 0.015,0.409 ± 0.0053,0.274 ± 0.0057
CC(C)C(=O)Nc1ccc([N+](=O)[O-])c(C(F)(F)F)c1 [Flutamide],0.191 ± 0.0072,0.189 ± 0.0088,0.161 ± 0.0036,0.203 ± 0.0051,0.0619 ± 0.00076,0.0856 ± 0.0029,0.156 ± 0.024,0.165 ± 0.01,0.177 ± 0.013,0.218 ± 0.039,0.506 ± 0.0074,0.383 ± 0.036,0.16 ± 0.036
NCCCC[C@H](N[C@@H](CCc1ccccc1)C(=O)O)C(=O)N1CCC[C@H]1C(=O)O [Lisinopril],0.257 ± 0.0039,0.304 ± 0.0053,0.251 ± 0.0067,0.213 ± 0.0063,0.177 ± 0.0033,0.159 ± 0.0064,0.35 ± 0.051,0.4 ± 0.031,0.212 ± 0.0046,0.316 ± 0.057,0.49 ± 0.035,0.41 ± 0.015,0.343 ± 0.0091
CCN(CC)CCOCCOC(=O)C1(c2ccccc2)CCCC1 [Carbetapentane citrate],0.203 ± 0.0053,0.275 ± 0.015,0.249 ± 0.0094,0.191 ± 0.03,0.133 ± 0.004,0.161 ± 0.0033,0.153 ± 0.017,0.294 ± 0.064,0.185 ± 0.021,0.199 ± 0.011,0.539 ± 0.035,0.41 ± 0.0084,0.288 ± 0.012
CC[N+](C)(C)c1cccc(O)c1 [Edrophonium chloride],0.258 ± 0.011,0.294 ± 0.012,0.266 ± 0.004,0.227 ± 0.03,0.192 ± 0.012,0.144 ± 0.0031,0.384 ± 0.013,0.403 ± 0.013,0.203 ± 0.017,0.27 ± 0.098,0.437 ± 0.029,0.401 ± 0.015,0.346 ± 0.029
CN1C2CCCC1CC(NC(=O)c1nn(C)c3ccccc13)C2 (configuration not stated) [Granisetron],0.208 ± 0.0038,0.301 ± 0.026,0.2743 ± 0.0024,0.171 ± 0.0068,0.213 ± 0.014,0.126 ± 0.0041,0.28 ± 0.063,0.379 ± 0.08,0.202 ± 0.022,0.238 ± 0.015,0.549 ± 0.068,0.424 ± 0.0065,0.351 ± 0.0039
COc1c(N2CCNC(C)C2)c(F)cc2c(=O)c(C(=O)O)cn(C3CC3)c12 (configuration not stated) [Gatifloxacin],0.0447 ± 0.0053,0.0402 ± 0.00046,0.0396 ± 0.0002,0.04067 ± 0.00032,0.03983 ± 0.00029,0.0409 ± 0.00055,0.0508 ± 0.0018,0.0482 ± 0.0013,0.04873 ± 0.00025,0.04953 ± 0.00047,0.05293 ± 0.00023,0.0533 ± 0.00079,0.0521 ± 0.0016
CN1CCC[C@@H]1CCO[C@](C)(c1ccccc1)c1ccc(Cl)cc1 [Clemastine fumarate],0.0447 ± 0.00026,0.0419 ± 0.00017,0.0403 ± 0.0001,0.04353 ± 0.00025,0.04023 ± 0.00015,0.0439 ± 0.0004,0.0482 ± 0.0021,0.0504 ± 0.0026,0.0513 ± 0.00046,0.102 ± 0.085,0.218 ± 0.29,0.421 ± 0.0052,0.0923 ± 0.02
CN(Cc1cc(Br)cc(Br)c1N)C1CCCCC1 [Bromhexine hydrochloride],0.0422 ± 0.0023,0.0459 ± 0.0083,0.04107 ± 0.00031,0.0454 ± 0.0014,0.0423 ± 0.00059,0.0454 ± 0.00098,0.194 ± 0.028,0.0472 ± 0.0019,0.04827 ± 0.00047,0.0644 ± 0.0038,0.0641 ± 0.0033,0.0619 ± 0.0019,0.0553 ± 0.0034
